# Assay results from the supplement of paper PMC10849652.
# Of roughly 8,800 targets only a part is listed; those with a hit were picked by preference. About 0.5% of all pairs of compound and target were hits. Values without a mark were called inactive.
# Columns and labels:
# Test in all cases: log2 fold change, soluble protein after heating vs DMSO (PISA); higher = thermal stabilisation; K562 lysate, 10 uM; active = over 0.2 and 3.5 SD of the protein, either way, in both replicates (recomputed)
# [1] = compound: NCC(=O)Nc1ccc(-n2nc(C(F)(F)F)cc2-c2ccc3c(ccc4ccccc43)c2)cc1
# How it was run: (§1)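 Dounce homogenisation of K562 pellets in PBS pH 7.4 with 1 mM MgCl2 produced a crude extract, used at 1 mg/mL protein. Exposure to 10 μM compound lasted 30 min, and aliquots were then heated for 3 min across 48°C-58°C, pooled and brought to 0.5% NP-40 at 4°C. The supernatant after 21,000xg for 90 min was quantified by TMTpro 16plex LC-MS/MS with channel sums equalised. Duplicate values are given as log-two fold change in thermal stability relative to solvent controls.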
# vorinostat = compound: O=C(CCCCCCC(=O)Nc1ccccc1)NO [vorinostat]
# How it was run: as §1
# silmitasertib = compound: O=C(O)c1ccc2c(c1)nc(Nc1cccc(Cl)c1)c1ccncc12 [silmitasertib]
# How it was run: as §1
# [2] = compound: O=C1NC(=O)C(c2cnc3ccccn23)=C1c1cn2c3c(cc(F)cc13)CN(C(=O)N1CCCCC1)CC2
# How it was run: as §1
# entospletinib = compound: c1cn2cc(-c3ccc4cn[nH]c4c3)nc(Nc3ccc(N4CCOCC4)cc3)c2n1 [entospletinib]
# How it was run: as §1
# Chain of UniProt P34913 (P34913 whole entry, looked up): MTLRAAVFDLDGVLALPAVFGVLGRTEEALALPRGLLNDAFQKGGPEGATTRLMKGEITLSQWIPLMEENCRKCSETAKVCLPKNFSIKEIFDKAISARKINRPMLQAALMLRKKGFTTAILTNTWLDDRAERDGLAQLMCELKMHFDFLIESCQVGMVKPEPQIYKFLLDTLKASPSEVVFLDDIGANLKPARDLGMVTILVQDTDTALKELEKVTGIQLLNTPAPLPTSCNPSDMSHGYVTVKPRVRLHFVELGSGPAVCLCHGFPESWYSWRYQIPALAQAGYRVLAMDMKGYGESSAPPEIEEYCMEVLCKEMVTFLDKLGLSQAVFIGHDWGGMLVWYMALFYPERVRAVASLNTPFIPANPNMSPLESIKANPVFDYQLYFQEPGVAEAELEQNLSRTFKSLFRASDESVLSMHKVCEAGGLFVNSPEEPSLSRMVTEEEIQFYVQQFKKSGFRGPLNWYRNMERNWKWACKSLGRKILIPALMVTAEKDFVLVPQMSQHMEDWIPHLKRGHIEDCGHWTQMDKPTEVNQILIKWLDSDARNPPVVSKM
# Chain of UniProt Q9NVI1 (Q9NVI1 whole entry, looked up): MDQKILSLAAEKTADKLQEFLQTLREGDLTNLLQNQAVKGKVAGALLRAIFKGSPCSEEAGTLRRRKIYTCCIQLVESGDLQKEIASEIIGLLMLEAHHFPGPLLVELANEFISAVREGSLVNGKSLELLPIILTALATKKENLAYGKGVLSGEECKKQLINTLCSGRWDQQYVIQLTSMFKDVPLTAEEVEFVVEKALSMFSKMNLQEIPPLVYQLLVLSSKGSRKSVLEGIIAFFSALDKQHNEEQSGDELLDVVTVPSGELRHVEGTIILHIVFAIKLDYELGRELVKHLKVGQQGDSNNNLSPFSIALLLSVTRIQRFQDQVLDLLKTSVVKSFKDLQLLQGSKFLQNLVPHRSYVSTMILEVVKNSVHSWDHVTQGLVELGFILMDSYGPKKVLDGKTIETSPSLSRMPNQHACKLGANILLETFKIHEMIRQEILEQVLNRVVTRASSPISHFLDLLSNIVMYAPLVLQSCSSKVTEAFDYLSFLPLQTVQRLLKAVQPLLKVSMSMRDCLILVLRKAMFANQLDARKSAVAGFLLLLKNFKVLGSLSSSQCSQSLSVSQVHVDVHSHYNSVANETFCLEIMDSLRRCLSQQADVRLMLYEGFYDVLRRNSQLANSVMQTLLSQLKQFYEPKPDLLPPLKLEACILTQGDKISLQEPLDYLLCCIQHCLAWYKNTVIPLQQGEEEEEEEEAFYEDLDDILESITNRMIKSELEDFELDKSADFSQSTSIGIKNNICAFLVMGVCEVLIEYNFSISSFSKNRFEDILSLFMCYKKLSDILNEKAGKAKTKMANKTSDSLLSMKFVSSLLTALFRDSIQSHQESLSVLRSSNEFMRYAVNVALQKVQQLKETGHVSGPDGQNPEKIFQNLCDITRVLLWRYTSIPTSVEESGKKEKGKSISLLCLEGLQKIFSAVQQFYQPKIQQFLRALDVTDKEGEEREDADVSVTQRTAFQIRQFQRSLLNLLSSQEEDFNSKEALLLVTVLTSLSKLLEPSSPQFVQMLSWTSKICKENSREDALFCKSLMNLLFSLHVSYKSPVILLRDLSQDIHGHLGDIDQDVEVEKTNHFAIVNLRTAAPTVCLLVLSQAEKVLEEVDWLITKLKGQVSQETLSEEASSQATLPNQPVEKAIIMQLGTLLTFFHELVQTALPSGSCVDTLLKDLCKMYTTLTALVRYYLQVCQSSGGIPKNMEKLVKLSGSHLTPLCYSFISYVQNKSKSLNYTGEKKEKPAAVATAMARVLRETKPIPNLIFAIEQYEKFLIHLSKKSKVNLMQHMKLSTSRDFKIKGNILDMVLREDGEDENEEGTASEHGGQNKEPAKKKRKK
# Chain of UniProt Q6IPR1 (Q6IPR1 whole entry, looked up): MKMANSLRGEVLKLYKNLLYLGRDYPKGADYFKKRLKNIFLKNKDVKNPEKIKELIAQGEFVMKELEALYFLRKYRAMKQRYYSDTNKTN
# Chain of UniProt O15117 (O15117 whole entry, looked up): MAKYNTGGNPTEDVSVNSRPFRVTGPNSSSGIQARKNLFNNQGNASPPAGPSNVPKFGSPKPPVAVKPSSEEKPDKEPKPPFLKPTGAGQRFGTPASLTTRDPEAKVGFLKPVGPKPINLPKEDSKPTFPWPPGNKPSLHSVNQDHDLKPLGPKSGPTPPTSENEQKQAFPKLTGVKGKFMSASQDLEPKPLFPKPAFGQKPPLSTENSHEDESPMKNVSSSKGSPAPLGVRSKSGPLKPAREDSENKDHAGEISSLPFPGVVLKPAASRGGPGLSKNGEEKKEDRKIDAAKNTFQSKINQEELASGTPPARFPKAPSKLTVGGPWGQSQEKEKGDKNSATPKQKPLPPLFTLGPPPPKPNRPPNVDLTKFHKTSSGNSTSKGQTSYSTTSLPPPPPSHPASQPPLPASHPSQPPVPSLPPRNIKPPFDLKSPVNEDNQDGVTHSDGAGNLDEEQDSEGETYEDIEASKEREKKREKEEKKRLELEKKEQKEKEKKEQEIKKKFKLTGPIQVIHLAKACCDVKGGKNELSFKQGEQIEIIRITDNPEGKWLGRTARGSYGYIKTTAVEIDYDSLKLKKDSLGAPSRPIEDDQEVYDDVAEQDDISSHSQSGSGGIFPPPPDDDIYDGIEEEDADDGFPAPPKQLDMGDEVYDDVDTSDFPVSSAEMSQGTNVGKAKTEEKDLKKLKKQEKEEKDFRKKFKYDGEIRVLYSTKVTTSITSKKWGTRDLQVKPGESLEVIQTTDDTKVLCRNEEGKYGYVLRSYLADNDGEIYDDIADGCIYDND
# Chain of UniProt O14526 (O14526 whole entry, looked up): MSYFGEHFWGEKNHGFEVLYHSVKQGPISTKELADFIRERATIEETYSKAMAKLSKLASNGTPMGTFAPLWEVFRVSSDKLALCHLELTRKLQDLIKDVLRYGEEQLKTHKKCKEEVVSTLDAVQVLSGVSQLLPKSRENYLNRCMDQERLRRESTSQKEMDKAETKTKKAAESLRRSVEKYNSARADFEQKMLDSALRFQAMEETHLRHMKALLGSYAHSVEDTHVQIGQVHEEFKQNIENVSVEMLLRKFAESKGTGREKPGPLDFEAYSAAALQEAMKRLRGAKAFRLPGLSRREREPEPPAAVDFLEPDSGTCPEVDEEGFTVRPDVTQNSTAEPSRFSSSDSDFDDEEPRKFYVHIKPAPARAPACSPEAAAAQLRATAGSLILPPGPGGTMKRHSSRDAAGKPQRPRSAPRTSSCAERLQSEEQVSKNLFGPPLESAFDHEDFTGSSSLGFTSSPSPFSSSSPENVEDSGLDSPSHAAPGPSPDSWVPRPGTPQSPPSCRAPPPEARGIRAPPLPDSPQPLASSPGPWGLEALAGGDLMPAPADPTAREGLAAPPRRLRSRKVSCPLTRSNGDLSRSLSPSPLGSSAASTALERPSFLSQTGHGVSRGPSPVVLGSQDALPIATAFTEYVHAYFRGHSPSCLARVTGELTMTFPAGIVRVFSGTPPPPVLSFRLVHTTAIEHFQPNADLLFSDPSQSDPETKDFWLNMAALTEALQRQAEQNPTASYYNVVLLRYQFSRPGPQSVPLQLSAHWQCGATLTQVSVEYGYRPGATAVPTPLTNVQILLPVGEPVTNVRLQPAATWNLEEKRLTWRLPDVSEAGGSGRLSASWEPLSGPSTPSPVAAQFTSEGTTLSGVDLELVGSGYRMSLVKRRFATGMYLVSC
# Chain of UniProt Q9GZT9 (Q9GZT9 whole entry, looked up): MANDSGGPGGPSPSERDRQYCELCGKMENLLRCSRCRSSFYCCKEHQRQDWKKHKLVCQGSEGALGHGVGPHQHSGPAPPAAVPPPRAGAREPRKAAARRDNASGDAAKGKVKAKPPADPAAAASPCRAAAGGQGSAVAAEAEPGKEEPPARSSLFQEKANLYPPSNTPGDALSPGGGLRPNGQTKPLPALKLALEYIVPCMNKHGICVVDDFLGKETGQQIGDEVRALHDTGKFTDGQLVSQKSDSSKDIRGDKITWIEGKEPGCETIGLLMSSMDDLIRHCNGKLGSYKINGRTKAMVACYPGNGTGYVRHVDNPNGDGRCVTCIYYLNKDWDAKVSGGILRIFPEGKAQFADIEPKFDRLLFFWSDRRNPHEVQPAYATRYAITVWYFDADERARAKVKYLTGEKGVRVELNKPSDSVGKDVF
# Chain of UniProt Q9UBQ6 (Q9UBQ6 whole entry, looked up): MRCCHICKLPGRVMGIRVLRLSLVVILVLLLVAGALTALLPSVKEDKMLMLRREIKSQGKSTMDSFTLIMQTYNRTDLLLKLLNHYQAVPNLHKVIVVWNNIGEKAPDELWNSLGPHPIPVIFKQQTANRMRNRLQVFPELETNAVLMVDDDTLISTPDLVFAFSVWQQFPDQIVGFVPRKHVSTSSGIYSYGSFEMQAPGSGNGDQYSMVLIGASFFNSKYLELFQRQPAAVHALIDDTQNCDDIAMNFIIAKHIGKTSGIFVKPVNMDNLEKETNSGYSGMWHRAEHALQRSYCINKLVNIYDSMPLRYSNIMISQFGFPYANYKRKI
# Chain of UniProt P51114 (P51114 whole entry, looked up): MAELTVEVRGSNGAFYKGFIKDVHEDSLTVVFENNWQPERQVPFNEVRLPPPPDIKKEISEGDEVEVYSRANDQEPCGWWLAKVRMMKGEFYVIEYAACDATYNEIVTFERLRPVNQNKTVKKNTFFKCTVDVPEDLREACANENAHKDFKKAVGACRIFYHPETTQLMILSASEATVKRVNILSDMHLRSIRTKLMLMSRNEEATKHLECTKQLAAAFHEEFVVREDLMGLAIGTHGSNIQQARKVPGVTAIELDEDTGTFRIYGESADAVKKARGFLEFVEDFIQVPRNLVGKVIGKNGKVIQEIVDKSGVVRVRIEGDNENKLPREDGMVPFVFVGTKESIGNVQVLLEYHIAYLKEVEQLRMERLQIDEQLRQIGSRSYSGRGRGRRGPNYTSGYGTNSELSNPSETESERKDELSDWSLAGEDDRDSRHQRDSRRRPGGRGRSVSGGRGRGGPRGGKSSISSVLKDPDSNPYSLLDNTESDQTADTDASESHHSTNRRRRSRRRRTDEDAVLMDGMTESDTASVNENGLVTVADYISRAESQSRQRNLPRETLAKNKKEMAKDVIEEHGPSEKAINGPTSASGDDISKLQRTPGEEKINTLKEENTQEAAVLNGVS
Target,log2 fold change [1],log2 fold change (vorinostat),log2 fold change (silmitasertib),log2 fold change [2],log2 fold change (entospletinib)
DUSP22 isoform 2 (UniProt Q9NRW4),-0.025,-0.102,0.002,–,–
FAM118B (UniProt Q9BPY3),0,-0.273 (active),0.018,0,-0.005
GEMIN4 (UniProt P57678),-0.025,-0.435 (active),0.1,0.019,0.034
ERCC4 (UniProt Q92889),0.026,-0.241 (active),0.002,-0.065,0.021
FAM111A (UniProt Q96PZ2),0.036,-0.364,0.1,0.048,0.044
FTSJ3 (UniProt Q8IY81),-0.034,0.068,0.017,0.012,-0.043
GBF1 (UniProt Q92538),-0.019,-0.304 (active),0.023,0.043,0.008
GATAD2A isoform 3 (UniProt Q86YP4),0.023,-0.213 (active),-0.028,0.019,-0.001
ECH1 (UniProt Q13011),0.041,0.081,-0.026,-0.052,0.022
"EEF1A1, A0A087WVQ9",-0.025,-0.541 (active),-0.002,-0.022,0.015
ETFRF1 (UniProt Q6IPR1),0.03,0.24 (active),-0.043,0.051,–
EWSR1 isoform 5 (UniProt Q01844),0.027,0.036,-0.034,0.006,0.014
EHD2 (UniProt Q9NZN4),0.005,-0.282 (active),0.073,0.018,0.032
EGLN1 (UniProt Q9GZT9),0.008,-0.395 (active),0.025,-0.024,-0.009
FYB1 isoform 3 (UniProt O15117),0.007,0.002,-0.021,0,-0.006
GART (UniProt P22102),0.017,-0.303 (active),0.006,0.003,0.012
FAM98A (UniProt Q8NCA5),0.027,-0.558 (active),0.005,0.01,0.006
FAM204A (UniProt Q9H8W3),-0.057,-0.211,-0.095,0.044,–
FBXO38 (UniProt Q6PIJ6),-0.029,-0.393,0.34,-0.159,-0.173
DTWD1 (UniProt Q8N5C7),0.059,-0.27 (active),-0.022,-0.028,0.036
FANCI (UniProt Q9NVI1),0.002,-0.389 (active),0.062,0.018,0.039
EIF2AK2 (UniProt P19525),0.021,-0.415 (active),0.038,-0.017,0.068
GCN1 (UniProt Q92616),0.01,-0.374 (active),0.114,0.033,-0.011
EIF2B4 (UniProt Q9UI10),0.028,-0.135,0.013,-0.006,-0.05
GIGYF2 (UniProt Q6Y7W6),-0.001,-0.252 (active),-0.007,-0.042,0.017
GAMT (UniProt Q14353),-0.046,-0.423 (active),-0.008,-0.049,-0.001
FBXO22 (UniProt Q8NEZ5),0.014,-0.477 (active),-0.022,-0.018,0.014

Target,log2 fold change [1],log2 fold change (vorinostat),log2 fold change (silmitasertib),log2 fold change [2],log2 fold change (entospletinib)
DTL (UniProt Q9NZJ0),-0.011,-0.165,-0.042,0.052,–
EPHX2 (UniProt P34913),0.002,0.243 (active),0.002,-0.021,-0.058
FLAD1 (UniProt Q8NFF5),-0.012,-0.397 (active),0.102,-0.005,0.037
EAPP (UniProt Q56P03),-0.083,0.029,-0.086,0.024,0.024
FARSB (UniProt Q9NSD9),-0.01,0.015,0.013,-0.013,0.011
ENO2 (UniProt P09104),-0.021,0.03,-0.014,0.001,-0.068
FXR1 (UniProt P51114),-0.006,-0.257 (active),0.045,-0.041,0.023
ERI1 (UniProt Q8IV48),-0.001,-0.221 (active),-0.035,-0.017,0.041
FAU (UniProt E9PR30),0.006,0.212 (active),0.047,-0.006,0.016
FCHO1 (UniProt O14526),0.041,-0.286 (active),0.03,-0.006,0.024
DST (UniProt Q03001),0.262,-0.035,-0.02,0.01,-0.03
EXTL2 (UniProt Q9UBQ6),-0.171,0.189,-0.053,0.01,-0.036
GAPVD1 isoform 6 (UniProt Q14C86),-0.033,-0.292 (active),0.04,-0.001,-0.002
DTYMK (UniProt P23919),-0.022,-0.294 (active),0.071,-0.023,0.061
ENY2 (UniProt Q9NPA8),-0.066,0.118,-0.032,0.016,-0.018
ESYT2 (UniProt H7BXI1),-0.041,0.243 (active),-0.002,-0.002,0.019
DSTN (UniProt P60981),-0.012,-0.34 (active),0.014,-0.031,-0.021
ETHE1 (UniProt O95571),-0.01,-0.113,0.009,0,-0.02
FXR2 (UniProt P51116),0.033,-0.25 (active),-0.039,-0.022,-0.064
FNTB (UniProt P49356),0.03,0.03,-0.018,-0.032,-0.048
FKBP8 isoform 2 (UniProt Q14318),0.024,-0.219 (active),0.001,-0.028,0.018
FKBP1A (UniProt P62942),-0.154,0.036,-0.006,0.068,0.049
FBXO9 (UniProt Q9UK97),-0.154,-0.135,0.009,-0.046,-0.188
FMNL1 isoform 3 (UniProt O95466),0.051,-0.292 (active),-0.01,0.071,-0.066
DSN1 (UniProt Q9H410),-0.028,-0.358 (active),-0.007,0.008,-0.017
EXOC6 (UniProt Q8TAG9),-0.074,-0.301 (active),0.057,-0.006,0.021
GEMIN2 (UniProt O14893),0.003,-0.425 (active),0.002,0.04,-0.005
